Screens as filed in PubChem.
Hits are enriched below; roughly 1.2% of the tested compounds scored in any of these assays.
CR mimetic SO: caloric restriction mimetics inhibiting age-related superoxide in yeast; S. cerevisiae aged cells, superoxide DHE fluorescence; hits give low values; 0.18% of 330,000 active; superoxide response (% of plate mean), % at 10 µM;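 active = superoxide response under a set limit, about three screen SD below normal, cut at about 65% in these data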;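 also: yeast aged for seven days with compound at 30 °C before DHE staining; 100% = average MFI of all compound-treated wells on the plate with controls excluded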
HIF act: HIF pathway transcriptional activation; 0.32% of 300,000 active; U2OS HRE-luciferase reporter, luminescence; normalized: DMSO 0%, desferrioxamine 100%; AID 1910; activation, % at 7.5 µM (by protocol);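 active = mean activation of at least 10% of the iron chelator positive control signal, with at least half of replicates also reaching 10%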
HDAC3 inh: inhibitors of human histone deacetylase 3. recombinant HDAC3, fluorogenic peptide/trypsin coupled, fluorescence. inhibition, % at 8.3 µM. O15379. 0.15% of 320,000 active; in the data active = inhibition above about 26%, passing the limit was not always enough
Target sequence (O15379 whole entry, looked up): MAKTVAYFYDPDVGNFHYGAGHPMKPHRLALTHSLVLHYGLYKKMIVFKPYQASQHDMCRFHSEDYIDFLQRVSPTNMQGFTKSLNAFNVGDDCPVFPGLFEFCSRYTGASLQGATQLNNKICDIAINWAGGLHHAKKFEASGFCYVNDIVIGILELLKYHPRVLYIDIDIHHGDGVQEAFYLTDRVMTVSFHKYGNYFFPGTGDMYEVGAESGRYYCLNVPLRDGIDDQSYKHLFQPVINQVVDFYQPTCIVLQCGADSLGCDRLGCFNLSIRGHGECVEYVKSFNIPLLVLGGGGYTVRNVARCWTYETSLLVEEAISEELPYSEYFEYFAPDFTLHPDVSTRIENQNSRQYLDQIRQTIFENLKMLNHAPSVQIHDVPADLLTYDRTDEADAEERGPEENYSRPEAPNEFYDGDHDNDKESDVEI
LANA-H2B inh: blocks KSHV LANA binding to histone H2A/H2B. Q9QR71. AID 2629. cell-free LANA-H2A/H2B peptide, fluorescence polarization. 0.6% of 320,000 active. inhibition, % (test concentration not listed); in the data active = inhibition mostly above about 10%, no sharp cut-off; inactive = mostly below about 6.7%
Superoxide pick: confirmation of caloric restriction mimetics inhibiting yeast age-related superoxide; shares compounds with CR mimetic SO; S. cerevisiae aging, superoxide DHE fluorescence; hits give low values; superoxide response (% of plate), % at 10 µM; 1% of 850 active; AID 434994;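 active = superoxide signal below 65% of the plate average of sample wells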;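 also: cells aged with compound for 7 days at 30 degrees C before staining; 100% equals mean DHE fluorescence of all compound wells on the plate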
DHE counter: DHE fluorescence interference, counter-screen artifact | shares compounds with CR mimetic SO | S. cerevisiae BY4741, flow cytometry; hits give low values | fluorescence response, % at 10 µM | 850 tested, under 10 active;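 active = fluorescence response below 15%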;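 also: percent of the mean fluorescence averaged over all compound wells on the plate; lower means stronger quenching of DHE signal or ROS scavenging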
Starred values were filed as active, the others as inactive.

O=C(O)c1cc(=O)[nH]c2ccc(S(=O)(=O)Nc3ccc(F)cc3)cc12 was read as CR mimetic SO 57.0*, HIF act -25.7, HDAC3 inh 0.3, LANA-H2B inh 2.6, Superoxide pick 104.4 and DHE counter 115.9.
For COc1cc(OC)cc(C(=O)Nc2ccc(N3CCOCC3)cc2N2CCOCC2)c1 the results were CR mimetic SO 109.1, HDAC3 inh 1.1 and LANA-H2B inh 3.2.
CSc1ncc(Cl)c(C(=O)Nc2c(C)cccc2C)n1 was read as CR mimetic SO 106.0, HIF act -0.8, HDAC3 inh -9.2, LANA-H2B inh 2.7, Superoxide pick 107.7 and DHE counter 104.8.
For Cc1ccc(C(=O)N2CCN(c3ncccn3)CC2)cc1 the results were CR mimetic SO 64.6*, HIF act -30.6, HDAC3 inh -8.8, LANA-H2B inh -0.2, Superoxide pick 96.9 and DHE counter 93.2.
For Cc1c(NC(=O)C23CC4CC(CC(C)(C4)C2)C3)c(=O)n(-c2ccccc2)n1C the results were CR mimetic SO 96.2, HIF act -0.4, HDAC3 inh -3.2 and LANA-H2B inh -2.7.
`CCc1ccc(OCC(=O)Nc2ncc3c(n2)CC(C)(C)CC3=O)cc1` gave CR mimetic SO 126.6, HIF act -0.5, HDAC3 inh 3.9 and LANA-H2B inh -1.2.
For COc1ccccc1OCCNC(=O)c1ccc(Br)cc1 the results were CR mimetic SO 57.9*, HIF act 3.8, HDAC3 inh -1.0, LANA-H2B inh -2.4, Superoxide pick 81.3 and DHE counter 99.6.
`O=C(CN1CCN(c2ccccn2)CC1)Nc1ccccc1` gave CR mimetic SO 109.0, HIF act -0.3, HDAC3 inh 3.5, LANA-H2B inh 4.4, Superoxide pick 120.8 and DHE counter 105.5.
Screening CCN(CC)Cc1cc(NC2=NS(=O)(=O)c3ccccc32)ccc1OC(=O)c1ccccc1 returned CR mimetic SO 62.7*, HIF act 0.0, HDAC3 inh -7.2, LANA-H2B inh -8.2, Superoxide pick 102.7 and DHE counter 108.6.
Screening COc1ccc(N2CCN(C(=O)c3ccc(C)cc3Cl)CC2)cc1 returned CR mimetic SO 94.8, HIF act -0.1, HDAC3 inh -3.8, LANA-H2B inh 0.4, Superoxide pick 96.8 and DHE counter 91.2.
Screening CCCn1c2ccccc2c2cc(C(=O)O)ccc21 returned CR mimetic SO 114.3, HIF act -0.4, HDAC3 inh 2.4, LANA-H2B inh 0.5, Superoxide pick 105.5 and DHE counter 96.0.
COc1ccc(C2C(C(C)=O)=C(Nc3ccccc3)CC(C)(O)C2C(C)=O)cc1OC (stereo unspecified) was read as CR mimetic SO 100.8, HDAC3 inh 3.1 and LANA-H2B inh -8.2.
Screening Cc1ccc(S(=O)(=O)CCc2nnc(N)s2)cc1 returned CR mimetic SO 104.9, HIF act 0.0, HDAC3 inh -0.7 and LANA-H2B inh -0.5.
For CN(CC(=O)Nc1ccc(Cl)c(C(F)(F)F)c1)C(=O)CCCNC(=O)c1ccc(Cl)cc1 the results were CR mimetic SO 108.1, HDAC3 inh 4.0 and LANA-H2B inh -0.1.
For Cc1ccccc1Cn1cc(NC(=O)CSc2nc3c(c(C(F)(F)F)n2)CCc2ccccc2-3)cn1 the results were CR mimetic SO 108.4, HIF act 0.0, HDAC3 inh 5.2 and LANA-H2B inh 0.3.
COc1ccc2c(c1)c1nnc(SCC(=O)N3C(C)CCCC3C)nc1n2C (stereo unspecified) was read as CR mimetic SO 111.2, HIF act -0.1, HDAC3 inh -1.6 and LANA-H2B inh 0.1.
Screening O=c1c2ccccc2ncn1Cc1ccccc1 returned CR mimetic SO 57.1*, HIF act 0.4, HDAC3 inh 7.7, LANA-H2B inh -1.9, Superoxide pick 97.8 and DHE counter 94.8.
Cc1ccc(-c2nc(N)n(S(C)(=O)=O)n2)cc1 was read as CR mimetic SO 65.2*, HIF act 0.4, HDAC3 inh -5.2, LANA-H2B inh 2.5, Superoxide pick 115.3 and DHE counter 108.6.
For COc1ccc(-n2ncc(C(C)NS(=O)(=O)c3cc(F)ccc3C)c2C)cc1 (stereo unspecified) the results were CR mimetic SO 102.2, HIF act 0.3, HDAC3 inh -1.1 and LANA-H2B inh -9.8.
`Cc1ccc(NC2=CC(=O)CC(C)(C)C2)cc1Cl` gave CR mimetic SO 97.5, HIF act 2.3, HDAC3 inh -5.0 and LANA-H2B inh 0.1.
Cc1nonc1OCCCNc1ccc([N+](=O)[O-])cc1Cl was read as CR mimetic SO 98.1, HIF act 1.3, HDAC3 inh 4.1 and LANA-H2B inh -3.6.
`CC1O[C@@H](OCC2O[C@@H](Oc3cc(O)c4c(c3)OC(c3ccc(O)cc3)CC4=O)[C@H](O)[C@@H](O)[C@@H]2O)[C@H](O)[C@H](O)[C@H]1O` (stereo partly specified) gave CR mimetic SO 61.5*, HDAC3 inh -1.9, LANA-H2B inh -2.8, Superoxide pick 103.6 and DHE counter 92.2.
COC(=O)c1ccc(C(=O)OC)c(NC(=O)COC(=O)C2CCCCC2)c1 was read as CR mimetic SO 89.9, HIF act -0.3, HDAC3 inh -9.1 and LANA-H2B inh -2.1.
`Cc1cc(NC(=O)NC2CCCN2S(=O)(=O)c2ccc(Cl)cc2)no1` (stereo unspecified) gave CR mimetic SO 107.8, HIF act -0.1, HDAC3 inh 1.3 and LANA-H2B inh 0.8.
CCc1ccc(NC(=S)N2CCC(NC(=O)c3ccccc3OC)CC2)cc1 was read as CR mimetic SO 116.6, HIF act 0.0, HDAC3 inh 4.0 and LANA-H2B inh 1.0.
`Cc1ccccc1OCC(=O)OCn1nnc2ccccc2c1=O` gave CR mimetic SO 64.6*, HIF act -0.3, HDAC3 inh -0.4, LANA-H2B inh 0.5, Superoxide pick 108.7 and DHE counter 102.1.
Screening Cc1cc(C)n(-c2nnc(NC34CC5CC(CC(C5)C3)C4)nn2)n1 returned CR mimetic SO 63.6*, HIF act 2.4, HDAC3 inh 0.5, LANA-H2B inh -2.8, Superoxide pick 87.0 and DHE counter 97.7.
For Cc1cc(NC(=O)CN2CCN(c3ccccn3)CC2)ccc1Br the results were CR mimetic SO 106.1, HIF act -0.5, HDAC3 inh 5.3, LANA-H2B inh 2.8, Superoxide pick 105.5 and DHE counter 102.8.
For Cc1ccc(NC(=O)C(C)OC(=O)CCN=C2NS(=O)(=O)c3ccccc32)cc1 (stereo unspecified) the results were CR mimetic SO 83.1, HIF act 0.6, HDAC3 inh 1.0 and LANA-H2B inh 5.1.
For O=C(c1ccccc1)N1CCN(c2ccccc2F)CC1 the results were CR mimetic SO 98.1, HIF act 0.7, LANA-H2B inh 0.0, Superoxide pick 118.6 and DHE counter 99.2.
